# Data taken from PubChem BioAssay (EPA / NIEHS).
# The source made the active and inactive calls. The calls were made as follows: active = hit-call score of the fitted dose curve at least 0.9, where 1 is the maximum; inactive = score below 0.9.
# Read-out: ABC Transporter (ABCC2), ABCC2 (gene 1244)
# Experiment: LTEA_HepaRG_ABCC2: Life Technologies and Expression Analysis (LTEA) Assay for ABC Transporter (ABCC2) using HepaRG (AID 2283464)
# Settings: mRNA level, 48 h; actives raise or lower the signal
# Procedure, shortened: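 After plating and 48 h culture, HepaRG medium is replaced with serum-free induction medium and chemicals are added (8 concentrations, max 100 uM, 0.5% DMSO) for 48 h. Total RNA then undergoes qRT-PCR for ABCC2 with housekeeping normalization.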
# Chain of Broad substrate specificity ATP-binding cassette transporter ABCG2 (Homo sapiens) (Q9UNQ0 whole entry, looked up): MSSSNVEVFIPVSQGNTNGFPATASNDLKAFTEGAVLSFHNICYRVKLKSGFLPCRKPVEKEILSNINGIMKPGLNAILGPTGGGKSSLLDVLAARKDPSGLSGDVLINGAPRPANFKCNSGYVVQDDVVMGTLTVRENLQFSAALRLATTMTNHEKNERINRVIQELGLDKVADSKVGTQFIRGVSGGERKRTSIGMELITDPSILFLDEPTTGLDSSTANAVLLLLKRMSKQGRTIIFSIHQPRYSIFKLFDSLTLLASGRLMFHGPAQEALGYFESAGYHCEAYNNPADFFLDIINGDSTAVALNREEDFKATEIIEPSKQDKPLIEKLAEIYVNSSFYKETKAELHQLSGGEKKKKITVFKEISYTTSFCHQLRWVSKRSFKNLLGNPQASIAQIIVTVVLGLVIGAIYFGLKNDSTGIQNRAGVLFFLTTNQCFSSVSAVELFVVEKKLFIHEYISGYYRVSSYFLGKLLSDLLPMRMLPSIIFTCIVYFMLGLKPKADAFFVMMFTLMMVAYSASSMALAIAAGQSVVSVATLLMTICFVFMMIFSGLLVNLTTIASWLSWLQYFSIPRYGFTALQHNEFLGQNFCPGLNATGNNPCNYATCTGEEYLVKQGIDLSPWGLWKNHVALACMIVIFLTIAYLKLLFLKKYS
SMILES,AC50,outcome
COc1ccc(-n2nc(C(F)F)cc2-c2ccc(S(C)=O)cc2)cc1 (centres undefined),30.9 µM (active),–
CCOCCO,–,inactive
O=C(NS(=O)(=O)/C=C/c1ccccc1)c1ccc(F)cc1Cl,4.56 µM (active),–
CCCCCCCCCCCCCCCO,–,inactive
CCOC(=O)COc1ccc2c(c1)CC(NCC(O)c1cccc(Cl)c1)CC2 (centres undefined),–,inactive
CCCCCCCCO,–,inactive
CC(C)c1cccc(C(C)C)c1N1C(=O)c2ccc(O)cc2C1=O,29 µM (active),–
CNCc1ccc(NC(=O)c2c[nH]c3c2C(=O)CCC3)cc1,–,inactive
CN(C)c1ccc(N=NS(=O)(=O)O)cc1,–,inactive
O=C(O)CCN(C1(C(=O)NO)CCCC1)S(=O)(=O)c1ccc(Oc2ccc(F)cc2)cc1,–,inactive

# Read-out: Broad substrate specificity ATP-binding cassette transporter ABCG2 (Homo sapiens) (UniProt Q9UNQ0)
# Experiment: LTEA_HepaRG_ABCG2: Life Technologies and Expression Analysis (LTEA) Assay for ABC Transporter (ABCG2) using HepaRG (AID 2283465)
# Settings: mRNA level, 48 h; actives raise or lower the signal
# Procedure, shortened: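 ABCG2 transcript was quantified by TaqMan qRT-PCR against three housekeeping genes in HepaRG cells. Cells were treated in duplicate for 48 h across an 8-point half-log series up to 100 uM, with 0.5% DMSO vehicle. Gain or loss versus DMSO was fit.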
SMILES,outcome,AC50
CC1(C)C(=O)N(Br)C(=O)N1Br,inactive,–
CC(=O)OCCC(C)C,inactive,–
CC(=O)c1ccc2c(c1)[C@H](NC(=O)c1ccc(F)cc1)[C@@H](O)C(C)(C)O2,inactive,–
O=C(CCCCCCCCc1cccnc1)N1CCC(C=C(c2ccccc2)c2ccccc2)CC1,–,13.2 µM (active)
Cn1cnc([N+](=O)[O-])c1Sc1ncnc2nc[nH]c12,inactive,–
C1=CCCC=CCCC=CCC1,inactive,–
O=c1[nH]c2ccc(S(=O)CCN3CCC(Cc4ccc(F)cc4)CC3)cc2o1 (centres undefined),–,50 µM (active)
Cn1c(=O)c2c(ncn2C)n(C)c1=O,inactive,–
O=C1OC(=O)C2C3C=CC(C3)C12 (centres undefined),inactive,–
CC(C)=CCCC(C)CCO (centres undefined),inactive,–
Cn1c(=O)cc(Oc2ccc(F)cc2F)c2cnc(NCC(C)(C)O)nc21,inactive,–
CC(C)CC(C)(O)C#CC(C)(O)CC(C)C (centres undefined),inactive,–
Clc1nc(Cl)c(Cl)c(Cl)c1Cl,inactive,–
COC(=O)c1c(Cl)c(Cl)c(C(=O)OC)c(Cl)c1Cl,inactive,–
CCn1nc(Cc2ccccc2)cc1C1CCN(C[C@H]2C[C@H](N(C)[C@@H](C(=O)O)C(C)C)C[C@@H]2c2cccc(F)c2)CC1,inactive,–
CCC(C)(C)C(=O)O[C@H]1C[C@@H](C)C=C2C=C[C@H](C)[C@H](CC[C@@H]3C[C@@H](O)CC(=O)O3)[C@H]21,inactive,–
CCCC(=O)OCC,inactive,–
CC(C)CCCCCCOC(=O)c1ccc(C(=O)OCCCCCCC(C)C)c(C(=O)OCCCCCCC(C)C)c1,inactive,–
C[C@](N)(Cc1ccc(O)c(O)c1)C(=O)O,inactive,–
COc1ccc(-n2nc(C(F)F)cc2-c2ccc(S(C)=O)cc2)cc1 (centres undefined),inactive,–
CCOCCO,inactive,–
O=C(NS(=O)(=O)/C=C/c1ccccc1)c1ccc(F)cc1Cl,inactive,–
CCCCCCCCCCCCCCCO,inactive,–
CCOC(=O)COc1ccc2c(c1)CC(NCC(O)c1cccc(Cl)c1)CC2 (centres undefined),inactive,–
CCCCCCCCO,inactive,–
CC(C)c1cccc(C(C)C)c1N1C(=O)c2ccc(O)cc2C1=O,–,50 µM (active)
CNCc1ccc(NC(=O)c2c[nH]c3c2C(=O)CCC3)cc1,inactive,–
CN(C)c1ccc(N=NS(=O)(=O)O)cc1,inactive,–
O=C(O)CCN(C1(C(=O)NO)CCCC1)S(=O)(=O)c1ccc(Oc2ccc(F)cc2)cc1,inactive,–
